# Results published in article PMC11006913.
# Changes are numbered by the printed parent chain.
# Key:
# Assay in all cases: PBM; 200 nM protein, PBS
# Details in all cases: dsDNA, one strand shown
# [1] = molecular target: SHOX (Homo sapiens, UniProt O15266 103-189)
# [2] = molecular target: T1, PAX4 (Homo sapiens, UniProt O43316 9-242, R200K)
# T1 sequence: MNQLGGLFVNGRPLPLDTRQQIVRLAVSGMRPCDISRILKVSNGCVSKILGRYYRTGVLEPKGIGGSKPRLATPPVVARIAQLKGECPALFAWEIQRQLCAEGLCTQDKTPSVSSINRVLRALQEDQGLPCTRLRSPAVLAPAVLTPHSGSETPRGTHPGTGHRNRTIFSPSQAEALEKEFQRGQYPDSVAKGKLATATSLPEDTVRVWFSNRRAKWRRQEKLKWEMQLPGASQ
# [3] = molecular target: T2, PAX4 (Homo sapiens, UniProt O43316 9-242)
# T2 sequence: T1 sequence with K192R
# [4] = molecular target: MSX2 (Homo sapiens, UniProt P35548 130-214, R199I)
# [5] = molecular target: ALX1 (Homo sapiens, UniProt Q15699 118-204, L144V)
# [6] = molecular target: T3, PAX4 (Homo sapiens, UniProt O43316 9-242, R200Q)
# T3 sequence: T1 sequence with K192Q
# [7] = molecular target: PITX2 (Homo sapiens, UniProt Q99697 72-157)
# [8] = molecular target: SHOX (Homo sapiens, UniProt O15266 103-189, R173C)
# [9] = molecular target: ALX1 (Homo sapiens, UniProt Q15699 118-204, L144R)
# [10] = molecular target: T4, PAX4 (Homo sapiens, UniProt O43316 9-242, F177V)
# T4 sequence: T1 sequence with F169V, K192R
# [11] = molecular target: MSX2 (Homo sapiens, UniProt P35548 130-214)
# [12] = molecular target: T5, PAX4 (Homo sapiens, UniProt O43316 9-242, F177Y)
# T5 sequence: T1 sequence with F169Y, K192R
# [13] = molecular target: MSX2 (Homo sapiens, UniProt P35548 130-214, F161Y)
# [14] = molecular target: T6, PAX4 (Homo sapiens, UniProt O43316 9-242, R227W)
# T6 sequence: T1 sequence with K192R, R219W
# [15] = molecular target: ALX1 (Homo sapiens, UniProt Q15699 118-204)
# [16] = molecular target: HOXC10 (Homo sapiens, UniProt Q9NYD6 254-340)
# [17] = molecular target: HOXD13 (Homo sapiens, UniProt P35453 263-343, T313R)
# [18] = molecular target: HOXD13 (Homo sapiens, UniProt P35453 263-343)
# [19] = molecular target: HOXC10 (Homo sapiens, UniProt Q9NYD6 254-340, K271E)
# [20] = molecular target: HOXD13 (Homo sapiens, UniProt P35453 263-343, T313A)
# [21] = molecular target: HOXB6 (Homo sapiens, UniProt P17509 132-218, K202E)
# [22] = molecular target: ALX3 (Homo sapiens, UniProt O95076 139-225, N203Q)
# [23] = molecular target: ALX3 (Homo sapiens, UniProt O95076 139-225)
# [24] = molecular target: ALX3 (Homo sapiens, UniProt O95076 139-225, L168Q)
# [25] = molecular target: ALX3 (Homo sapiens, UniProt O95076 139-225, L168V)
# [26] = molecular target: ALX3 (Homo sapiens, UniProt O95076 139-225, N203S)
# [27] = molecular target: HOXB6 (Homo sapiens, UniProt P17509 132-218)
# [28] = molecular target: ALX4 (Homo sapiens, UniProt Q9H161 200-286)
# [29] = molecular target: ALX4 (Homo sapiens, UniProt Q9H161 200-286, Q225E)
# [30] = molecular target: NKX3-2 (Homo sapiens, UniProt P78367 192-278, P234S)
# [31] = molecular target: NKX3-2 (Homo sapiens, UniProt P78367 192-278)
# [32] = molecular target: T7, NKX2-6 (Homo sapiens, UniProt A6NCS4 118-204, R150C)
# T7 sequence: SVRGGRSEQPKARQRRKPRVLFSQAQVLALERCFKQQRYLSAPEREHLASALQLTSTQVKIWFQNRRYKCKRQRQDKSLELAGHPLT
# Chain of SHOX (Homo sapiens, UniProt O15266 103-189, R173C) (O15266 103-189 R173C): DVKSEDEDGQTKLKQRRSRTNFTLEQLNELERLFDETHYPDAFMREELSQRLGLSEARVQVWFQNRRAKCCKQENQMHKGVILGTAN
# Chain of SHOX (Homo sapiens, UniProt O15266 103-189) (O15266 103-189): as the sequence (O15266 103-189 R173C) above, with C71R counted along it
# Chain of ALX3 (Homo sapiens, UniProt O95076 139-225, L168V) (O95076 139-225 L168V): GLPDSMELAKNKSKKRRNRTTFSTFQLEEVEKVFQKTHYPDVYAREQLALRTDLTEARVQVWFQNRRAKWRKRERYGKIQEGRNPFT
# Chain of ALX3 (Homo sapiens, UniProt O95076 139-225, N203Q) (O95076 139-225 N203Q): as the sequence (O95076 139-225 L168V) above, with V30L, N65Q counted along it
# Chain of ALX1 (Homo sapiens, UniProt Q15699 118-204, L144R) (Q15699 118-204 L144R): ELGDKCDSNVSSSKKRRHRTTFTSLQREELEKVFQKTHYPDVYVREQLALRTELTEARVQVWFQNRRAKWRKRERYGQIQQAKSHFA
# Chain of ALX3 (Homo sapiens, UniProt O95076 139-225, N203S) (O95076 139-225 N203S): as the sequence (O95076 139-225 L168V) above, with V30L, N65S counted along it
# Chain of ALX1 (Homo sapiens, UniProt Q15699 118-204, L144V) (Q15699 118-204 L144V): as the sequence (Q15699 118-204 L144R) above, with R27V counted along it
# Chain of HOXC10 (Homo sapiens, UniProt Q9NYD6 254-340) (Q9NYD6 254-340): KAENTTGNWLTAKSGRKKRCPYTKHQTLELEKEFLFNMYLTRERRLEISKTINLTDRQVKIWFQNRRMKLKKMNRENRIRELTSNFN
# Chain of ALX1 (Homo sapiens, UniProt Q15699 118-204) (Q15699 118-204): as the sequence (Q15699 118-204 L144R) above, with R27L counted along it
# Chain of ALX3 (Homo sapiens, UniProt O95076 139-225, L168Q) (O95076 139-225 L168Q): as the sequence (O95076 139-225 L168V) above, with V30Q counted along it
# Chain of HOXC10 (Homo sapiens, UniProt Q9NYD6 254-340, K271E) (Q9NYD6 254-340 K271E): as the sequence (Q9NYD6 254-340) above, with K18E counted along it
# Chain of ALX3 (Homo sapiens, UniProt O95076 139-225) (O95076 139-225): as the sequence (O95076 139-225 L168V) above, with V30L counted along it
# Chain of NKX3-2 (Homo sapiens, UniProt P78367 192-278) (P78367 192-278): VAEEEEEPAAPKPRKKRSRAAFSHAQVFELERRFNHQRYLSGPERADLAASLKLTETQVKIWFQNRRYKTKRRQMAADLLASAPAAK
# Chain of HOXD13 (Homo sapiens, UniProt P35453 263-343, T313R) (P35453 263-343 T313R): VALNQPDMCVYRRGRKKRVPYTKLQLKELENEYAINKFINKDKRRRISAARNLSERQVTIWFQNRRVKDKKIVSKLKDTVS
# Chain of ALX4 (Homo sapiens, UniProt Q9H161 200-286, Q225E) (Q9H161 200-286 Q225E): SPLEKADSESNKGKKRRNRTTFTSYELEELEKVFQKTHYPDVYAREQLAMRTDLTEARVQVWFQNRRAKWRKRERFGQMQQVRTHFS
# Chain of NKX3-2 (Homo sapiens, UniProt P78367 192-278, P234S) (P78367 192-278 P234S): as the sequence (P78367 192-278) above, with P43S counted along it
# Chain of HOXD13 (Homo sapiens, UniProt P35453 263-343, T313A) (P35453 263-343 T313A): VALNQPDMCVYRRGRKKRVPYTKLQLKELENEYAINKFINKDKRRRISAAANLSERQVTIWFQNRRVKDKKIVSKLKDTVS
# Chain of ALX4 (Homo sapiens, UniProt Q9H161 200-286) (Q9H161 200-286): as the sequence (Q9H161 200-286 Q225E) above, with E26Q counted along it
# Chain of HOXD13 (Homo sapiens, UniProt P35453 263-343) (P35453 263-343): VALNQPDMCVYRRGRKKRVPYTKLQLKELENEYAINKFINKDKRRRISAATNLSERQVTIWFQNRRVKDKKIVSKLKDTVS
# Chain of MSX2 (Homo sapiens, UniProt P35548 130-214) (P35548 130-214): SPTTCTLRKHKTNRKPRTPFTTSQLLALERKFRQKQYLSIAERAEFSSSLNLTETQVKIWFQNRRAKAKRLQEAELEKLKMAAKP
# Chain of HOXB6 (Homo sapiens, UniProt P17509 132-218, K202E) (P17509 132-218 K202E): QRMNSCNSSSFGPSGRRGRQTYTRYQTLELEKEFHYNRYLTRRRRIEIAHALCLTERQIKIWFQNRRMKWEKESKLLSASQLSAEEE
# Chain of MSX2 (Homo sapiens, UniProt P35548 130-214, F161Y) (P35548 130-214 F161Y): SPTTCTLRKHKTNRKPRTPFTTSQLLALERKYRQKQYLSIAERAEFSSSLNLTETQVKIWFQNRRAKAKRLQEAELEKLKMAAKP
# Chain of HOXB6 (Homo sapiens, UniProt P17509 132-218) (P17509 132-218): as the sequence (P17509 132-218 K202E) above, with E71K counted along it
# Chain of MSX2 (Homo sapiens, UniProt P35548 130-214, R199I) (P35548 130-214 R199I): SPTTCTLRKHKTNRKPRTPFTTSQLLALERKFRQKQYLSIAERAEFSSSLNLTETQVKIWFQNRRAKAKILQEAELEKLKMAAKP
sequence,measurement,setting,value
ACTGGGGG,binding signal,[1],"7.05 upbm affinity estimate (log intensity, higher = more binding, comparable within an allelic series)"
same,binding signal,[2],"8.98 upbm affinity estimate (log intensity, higher = more binding, comparable within an allelic series)"
same,binding signal,[3],"9.06 upbm affinity estimate (log intensity, higher = more binding, comparable within an allelic series)"
same,binding signal,[4],"9.43 upbm affinity estimate (log intensity, higher = more binding, comparable within an allelic series)"
same,binding signal,[5],"6.32 upbm affinity estimate (log intensity, higher = more binding, comparable within an allelic series)"
same,binding signal,[6],"9.22 upbm affinity estimate (log intensity, higher = more binding, comparable within an allelic series)"
same,binding signal,[7],"7.95 upbm affinity estimate (log intensity, higher = more binding, comparable within an allelic series)"
same,binding signal,[8],"7.08 upbm affinity estimate (log intensity, higher = more binding, comparable within an allelic series)"
same,binding signal,[9],"6.52 upbm affinity estimate (log intensity, higher = more binding, comparable within an allelic series)"
same,binding signal,[10],"9.12 upbm affinity estimate (log intensity, higher = more binding, comparable within an allelic series)"
same,binding signal,[11],"9.41 upbm affinity estimate (log intensity, higher = more binding, comparable within an allelic series)"
same,binding signal,[12],"9.07 upbm affinity estimate (log intensity, higher = more binding, comparable within an allelic series)"
same,binding signal,[13],"9.45 upbm affinity estimate (log intensity, higher = more binding, comparable within an allelic series)"
same,binding signal,[14],"9.15 upbm affinity estimate (log intensity, higher = more binding, comparable within an allelic series)"
same,binding signal,[15],"6.23 upbm affinity estimate (log intensity, higher = more binding, comparable within an allelic series)"
CCCTTCGA,binding signal,[1],"6.95 upbm affinity estimate (log intensity, higher = more binding, comparable within an allelic series)"
same,binding signal,[16],"10 upbm affinity estimate (log intensity, higher = more binding, comparable within an allelic series)"
same,binding signal,[17],"9.49 upbm affinity estimate (log intensity, higher = more binding, comparable within an allelic series)"
same,binding signal,[8],"7.13 upbm affinity estimate (log intensity, higher = more binding, comparable within an allelic series)"
same,binding signal,[18],"9.43 upbm affinity estimate (log intensity, higher = more binding, comparable within an allelic series)"
same,binding signal,[19],"10.1 upbm affinity estimate (log intensity, higher = more binding, comparable within an allelic series)"
same,binding signal,[20],"9.48 upbm affinity estimate (log intensity, higher = more binding, comparable within an allelic series)"
CCAGCTCC,binding signal,[1],"7.19 upbm affinity estimate (log intensity, higher = more binding, comparable within an allelic series)"
same,binding signal,[21],"8.94 upbm affinity estimate (log intensity, higher = more binding, comparable within an allelic series)"
same,binding signal,[22],"7.65 upbm affinity estimate (log intensity, higher = more binding, comparable within an allelic series)"
same,binding signal,[8],"7.18 upbm affinity estimate (log intensity, higher = more binding, comparable within an allelic series)"
same,binding signal,[23],"7.54 upbm affinity estimate (log intensity, higher = more binding, comparable within an allelic series)"
same,binding signal,[24],"7.75 upbm affinity estimate (log intensity, higher = more binding, comparable within an allelic series)"
same,binding signal,[25],"7.76 upbm affinity estimate (log intensity, higher = more binding, comparable within an allelic series)"
same,binding signal,[26],"7.69 upbm affinity estimate (log intensity, higher = more binding, comparable within an allelic series)"
same,binding signal,[27],"8.78 upbm affinity estimate (log intensity, higher = more binding, comparable within an allelic series)"
CCCTCCCG,binding signal,[1],"6.94 upbm affinity estimate (log intensity, higher = more binding, comparable within an allelic series)"
same,binding signal,[28],"8.02 upbm affinity estimate (log intensity, higher = more binding, comparable within an allelic series)"
same,binding signal,[29],"8.18 upbm affinity estimate (log intensity, higher = more binding, comparable within an allelic series)"
same,binding signal,[8],"7.03 upbm affinity estimate (log intensity, higher = more binding, comparable within an allelic series)"
GCAAATTA,binding signal,[1],"11.6 upbm affinity estimate (log intensity, higher = more binding, comparable within an allelic series)"
same,binding signal,[2],"11.6 upbm affinity estimate (log intensity, higher = more binding, comparable within an allelic series)"
same,binding signal,[3],"12.1 upbm affinity estimate (log intensity, higher = more binding, comparable within an allelic series)"
same,binding signal,[5],"11.2 upbm affinity estimate (log intensity, higher = more binding, comparable within an allelic series)"
same,binding signal,[6],"11.9 upbm affinity estimate (log intensity, higher = more binding, comparable within an allelic series)"
same,binding signal,[8],"8.89 upbm affinity estimate (log intensity, higher = more binding, comparable within an allelic series)"
same,binding signal,[9],"10.8 upbm affinity estimate (log intensity, higher = more binding, comparable within an allelic series)"
same,binding signal,[10],"10.3 upbm affinity estimate (log intensity, higher = more binding, comparable within an allelic series)"
same,binding signal,[12],"10.8 upbm affinity estimate (log intensity, higher = more binding, comparable within an allelic series)"
same,binding signal,[14],"10.8 upbm affinity estimate (log intensity, higher = more binding, comparable within an allelic series)"
same,binding signal,[15],"12 upbm affinity estimate (log intensity, higher = more binding, comparable within an allelic series)"
ACGGGGCC,binding signal,[1],"7.07 upbm affinity estimate (log intensity, higher = more binding, comparable within an allelic series)"
same,binding signal,[16],"10.1 upbm affinity estimate (log intensity, higher = more binding, comparable within an allelic series)"
same,binding signal,[8],"7.17 upbm affinity estimate (log intensity, higher = more binding, comparable within an allelic series)"
same,binding signal,[19],"10.1 upbm affinity estimate (log intensity, higher = more binding, comparable within an allelic series)"
same,binding signal,[30],"10.8 upbm affinity estimate (log intensity, higher = more binding, comparable within an allelic series)"
same,binding signal,[31],"10.8 upbm affinity estimate (log intensity, higher = more binding, comparable within an allelic series)"
CACCACCC,binding signal,[1],"7.17 upbm affinity estimate (log intensity, higher = more binding, comparable within an allelic series)"
same,binding signal,[2],"9.48 upbm affinity estimate (log intensity, higher = more binding, comparable within an allelic series)"
same,binding signal,[3],"9.49 upbm affinity estimate (log intensity, higher = more binding, comparable within an allelic series)"
same,binding signal,[32],"9.46 upbm affinity estimate (log intensity, higher = more binding, comparable within an allelic series)"
same,binding signal,[6],"9.54 upbm affinity estimate (log intensity, higher = more binding, comparable within an allelic series)"
same,binding signal,[8],"7.25 upbm affinity estimate (log intensity, higher = more binding, comparable within an allelic series)"
same,binding signal,[10],"9.4 upbm affinity estimate (log intensity, higher = more binding, comparable within an allelic series)"
same,binding signal,[12],"9.47 upbm affinity estimate (log intensity, higher = more binding, comparable within an allelic series)"
same,binding signal,[14],"9.4 upbm affinity estimate (log intensity, higher = more binding, comparable within an allelic series)"
CGCCGAGC,binding signal,[1],"7.14 upbm affinity estimate (log intensity, higher = more binding, comparable within an allelic series)"
same,binding signal,[2],"9.36 upbm affinity estimate (log intensity, higher = more binding, comparable within an allelic series)"
same,binding signal,[3],"9.47 upbm affinity estimate (log intensity, higher = more binding, comparable within an allelic series)"
same,binding signal,[22],"7.72 upbm affinity estimate (log intensity, higher = more binding, comparable within an allelic series)"
same,binding signal,[6],"9.48 upbm affinity estimate (log intensity, higher = more binding, comparable within an allelic series)"
same,binding signal,[8],"7.23 upbm affinity estimate (log intensity, higher = more binding, comparable within an allelic series)"
same,binding signal,[10],"9.31 upbm affinity estimate (log intensity, higher = more binding, comparable within an allelic series)"
same,binding signal,[23],"7.76 upbm affinity estimate (log intensity, higher = more binding, comparable within an allelic series)"
same,binding signal,[12],"9.32 upbm affinity estimate (log intensity, higher = more binding, comparable within an allelic series)"
same,binding signal,[24],"7.81 upbm affinity estimate (log intensity, higher = more binding, comparable within an allelic series)"
same,binding signal,[25],"7.74 upbm affinity estimate (log intensity, higher = more binding, comparable within an allelic series)"
same,binding signal,[14],"9.41 upbm affinity estimate (log intensity, higher = more binding, comparable within an allelic series)"
same,binding signal,[26],"7.79 upbm affinity estimate (log intensity, higher = more binding, comparable within an allelic series)"
